# Reference: the supplement of paper PMC9254222
# Whole data set: some 1,100 compounds, median “Wnt reporter firefly/Renilla luciferase ratio relative to plate median” near 1.1, cut for the highest 2% near 1.6. Many of the other results were omitted from the sample, so the highest values are more common in it than they were.
# System: HEK293T (UBE3A T485A transfected, BAR Wnt reporter)
# Assay: Wnt reporter firefly/Renilla luciferase ratio relative to plate median (fold (linear ratio)); higher = more Wnt/beta-catenin reporter activation
# Conditions: 24 h
# Outline: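 HEK293T cells were grown in DMEM with 10% FBS at 37°C and 5% CO2, at 4500 cells/well in white 384-well plates. They were transfected with a BAR firefly luciferase Wnt reporter, TK-Renilla and an expression plasmid using Fugene 6. Four hours later, robots dosed the chemicals at 0.01–100 uM for 24 h, followed by Dual-Glo luciferase readout. Wnt activity (firefly/Renilla ratio) and cell health (raw Renilla) were median-centred per plate, averaged over four biological replicates.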
SMILES,Wnt reporter firefly/Renilla luciferase ratio (concentration: 0.1 uM),Wnt reporter firefly/Renilla luciferase ratio (concentration: 1 uM),Wnt reporter firefly/Renilla luciferase ratio (concentration: 10 uM),Wnt reporter firefly/Renilla luciferase ratio (concentration: 100 uM),Wnt reporter firefly/Renilla luciferase ratio (concentration: 0.01 uM)
COc1cc2c3c(n(CCCn4ccnc4)c(=O)c2cc1OC)-c1cc2c(cc1C3=O)OCO2.Cl,0.457,0.72,0.631,0.938,1.15
Sc1nc2ccccc2s1 [2-Mercaptobenzothiazole],1.39,1.62,1.3,1.69,
NC(=O)N/N=C/c1ccc([N+](=O)[O-])o1 [Nitrofurazone],1.22,1.02,0.506,0.32,
CNC(=O)[C@H]1O[C@@H](n2cnc3c(NCc4cc(Cl)ccc4OCc4cc(C)no4)ncnc32)[C@H](O)[C@@H]1N,0.941,1.17,1.13,1.06,
OC[C@H]1O[C@@H]2O[C@H]3[C@H](O)[C@@H](O)[C@@H](O[C@H]4[C@H](O)[C@@H](O)[C@@H](O[C@H]5[C@H](O)[C@@H](O)[C@@H](O[C@H]6[C@H](O)[C@@H](O)[C@@H](O[C@H]7[C@H](O)[C@@H](O)[C@@H](O[C@H]1[C@H](O)[C@H]2O)O[C@@H]7CO)O[C@@H]6CO)O[C@@H]5CO)O[C@@H]4CO)O[C@@H]3CO [alpha-Cyclodextrin],1.02,1.09,0.976,0.971,
CCCCCCCCCC(=O)O [Decanoic acid],1.43,1.04,1.39,0.794,
Cc1ccccc1Cl [2-Chlorotoluene],0.964,0.931,1.37,1.44,
CCC(C)N(C)C(=O)c1cc2ccccc2c(-c2ccccc2Cl)n1 (centres undefined),0.925,1.31,1.03,0.292,
CC(C)(C)c1ccccc1 [tert-Butylbenzene],1.01,0.913,0.895,1.16,
CCCCC(CC)COC(=O)CCCCC(=O)OCc1ccccc1 (centres undefined) [Benzyloctyl adipate],0.909,1.03,1.13,1.12,
"Cc1cccc(C)c1O [2,6-Dimethylphenol]",1.32,0.992,1.45,1.16,
CC[C@@H]1C[C@H](N(Cc2cc(C(F)(F)F)cc(C(F)(F)F)c2)C(C)=O)c2cc(C(F)(F)F)ccc2N1C(=O)OC(C)C,0.973,1.26,1.2,1.01,
O=C(O)/C=C/C(=O)O.O=C1c2ccccc2C(=O)N1CCc1noc(-c2ccc(CN3CCCCCC3)s2)n1,1.17,1.07,0.907,0.252,
c1ccc2ccccc2c1 [Naphthalene],1.17,1.18,1.32,1.48,
c1ccc2cc3ccccc3cc2c1 [Anthracene],0.982,0.92,0.951,2.12,
"O=[N+]([O-])C(CO)(CO)CO [2-(Hydroxymethyl)-2-nitro-1,3-propanediol]",0.982,1.11,1.27,1.27,
O=C(O)c1cccnc1 [Nicotinic acid],1.02,1.17,0.874,1.27,
CS(=O)(=O)O.Cc1cc(CCN2CCN(c3nsc4ccccc34)CC2)cc2c1NC(=O)CC2(C)C,0.776,0.735,0.407,,
[Cl-].c1ccc(C[n+]2cccc3ccccc32)cc1 [1-Benzylquinolinium chloride],0.993,0.903,1.05,,

SMILES,Wnt reporter firefly/Renilla luciferase ratio (concentration: 0.1 uM),Wnt reporter firefly/Renilla luciferase ratio (concentration: 1 uM),Wnt reporter firefly/Renilla luciferase ratio (concentration: 10 uM),Wnt reporter firefly/Renilla luciferase ratio (concentration: 100 uM),Wnt reporter firefly/Renilla luciferase ratio (concentration: 0.01 uM)
Nc1ccc(C(=O)O)cc1 [4-Aminobenzoic acid],1.22,1.07,0.948,1.2,
Cc1cc(F)ccc1-c1cc(N2CC[C@@H](O)[C@H]2CO)ncc1N(C)C(=O)C(C)(C)c1cc(C(F)(F)F)cc(C(F)(F)F)c1,1.27,1.05,1.16,0.311,
C=CCc1ccc(O)c(OC)c1 [Eugenol],1.02,1.13,1.19,1.55,
CC#C[C@]1(O)CC[C@H]2[C@@H]3CCC4=CC(=O)CCC4=C3[C@@H](c3ccc(N(C)C)cc3)C[C@@]21C [Mifepristone],0.957,0.893,0.624,0.0932,
CCCc1ccccc1 [Propylbenzene],0.987,0.856,0.88,1.43,
CCCCCCCCOc1ccc(C(=O)c2ccccc2)c(O)c1 [Octabenzone],1.12,1.08,0.916,1.2,
CCc1ccc(CCOc2ccc(CC3SC(=O)NC3=O)cc2)nc1.Cl (centres undefined) [Pioglitazone hydrochloride],0.94,0.896,0.903,1.1,
CCCCCCCCCCCCCCOS(=O)(=O)[O-].[Na+] [Sodium myristyl sulfate],1.14,1.11,1.06,0.293,
CC(=O)OCCC(C)C [3-Methylbutyl acetate],1.41,0.938,1.03,1.09,
CCCCCCCC[Si](OCC)(OCC)OCC [Triethoxyoctylsilane],1.15,0.902,1.05,1.38,
Cc1[nH]nc2c1N=C(c1ccccc1Cl)c1cc([N+](=O)[O-])ccc1N2,1.21,1.72,104,89.3,
O=C(O)c1cn(C2CC2)c2cc(N3CCNCC3)c(F)cc2c1=O [Ciprofloxacin],0.853,1.01,0.882,1.74,0.979
C=C(C)C(N)=O [Methacrylamide],1.22,1.04,1.05,1.25,
O=c1ccn(C2OC(COP(=O)(O)OP(=O)(O)OP(=O)(O)O)C(O)C2O)c(=O)[nH]1 (centres undefined),1.13,1.15,1.07,1.94,1.43
O=C(CCCCCCC(=O)Nc1ccccc1)NO [Vorinostat (SAHA)],1.23,1.05,3.08,,1.33
CCCCOC(=O)[C@@H](C)Oc1ccc(Oc2ccc(C(F)(F)F)cn2)cc1 [Fluazifop-P-butyl],0.832,1.04,1.09,1.67,0.757
CCCCCCCCCCCCCCCCOS(=O)(=O)[O-].[Na+] [Sodium hexyldecyl sulfate],0.784,1.09,0.931,1.7,
C#C[C@]1(O)CC[C@H]2[C@@H]3CCc4cc(O)ccc4[C@H]3CC[C@@]21C [17alpha-Ethinylestradiol],1.06,0.888,1.12,0.42,
CCCCCCCCOC(=O)c1cc(O)c(O)c(O)c1 [Octyl gallate],1.25,1.3,0.702,0.614,
